The nature of test [1]: Primary qHTS for inhibitors of nuclear receptor binding SET domain protein 2 (NSD2) in an isogenic RCH-ACV NSD2 p.E1099K mutant (9B) (AID 1645876). (Quantitative high-throughput screening tests each substance at several concentrations.)
Test [2] can be described thus: Primary qHTS for inhibitors of nuclear receptor binding SET domain protein 2 (NSD2) in an RCH-ACV wild type WT cells (2C) (AID 1645877).

Several values for one entry are separate records, joined by “and”; a condition that tells them apart may be missing. Equal values may be shown once. Inconclusive results are not listed. A call without a number means that no potency is given here. A structure can be active in one record and inactive in another. Activity calls are given as the source filed them. The call rests on the fitted dose curve; in most records, active means well fitted curve in the direction sought with a large enough effect; inconclusive means small, poorly fitted or top-dose-only effect, or another doubt; inactive means no such curve, though single readings can be large; an effect the other way counts as inactive or inconclusive.
Further: nearly all actives have a fitted effect of over 70% in size.
Potency means the concentration at half of the fitted maximal effect.

As for `CC(=O)NC(C(=O)OC1CCC(C)(C)C2CC=C3C(=O)OCC3(O)C12C)C(C)C` (stereo unspecified), the Potency entry in test [1] is “inactive”.
Take `CC(=O)O[C@H](C[C@@H](C)[C@H]1C(=O)[C@H](O)[C@@]2(C)[C@@H]3CCC4C(C)(C)[C@@H](O[C@@H]5OC[C@H](O)[C@H](O)[C@H]5O)CC[C@@]45C[C@@]35CC[C@]12C)[C@@H]1OC1(C)C` (stereo partly specified): the Potency result in test [1] and in test [2] was “inactive” in each case.
For the compound `C[C@@H]1CCC2C(C)(C)[C@H](O)CC[C@]2(C)[C@@]12Cc1c(O)cc3c(c1O2)CN(CCO)C3=O` (stereo partly specified), the Potency result in test [1] and in test [2] was “inactive” each time.
Consider `CCCCC(=O)OCC(=O)[C@]1(O)Cc2c(O)c3c(c(O)c2[C@@H](O[C@H]2C[C@H](NC(=O)C(F)(F)F)[C@H](O)[C@H](C)O2)C1)C(=O)c1c(OC)cccc1C3=O`, for which the Potency in test [1] was 263 nM (active); in test [2], 166 nM (active).
As for `CC1CCCC2OC2C(=O)c2c(O)cc(O)cc2CC(=O)O1` (stereo unspecified), in test [1], the Potency result is “inactive”.
Regarding `C=C(C)[C@@H]1CC[C@](C)(O)[C@@H](OC(=O)c2ccccc2)C1`, the Potency entry in test [1] was “inactive”.
As to `C/C=C/C1=CC2=CC(=O)C(C)(O)C(OC(=O)c3c(C)cc(O)cc3O)C2CO1` (stereo unspecified), the Potency entry in test [1] was “inactive”.
In the case of `C=CC(C)(CC/C=C(\C)CC/C=C(\C)CC(O)/C=C(\C)C(=O)O)O[C@@H]1O[C@H](CO)[C@@H](O)[C@H](O)[C@H]1O[C@@H]1O[C@H](CO)[C@@H](O)[C@H](O)[C@H]1O` (stereo partly specified), the Potency entry in test [1] and in test [2] was “inactive” each time.
For the compound `C/C(=C\CCC(C(=O)O)C1CCC2(C)C3=C(CCC12C)C1(C)CCC(=O)C(C)(C)C1CC3)C(=O)O` (stereo unspecified), in test [1], the Potency entry was “inactive”.
On to `O=C(CCO[C@@H]1O[C@H](CO)[C@@H](O)[C@H](O)[C@H]1O)c1ccc(O)cc1`, for which the Potency result in test [1] and in test [2] was “inactive” throughout.
For the compound `NC1CCC(N[C@@H]2C[C@H]2c2ccccc2)CC1` (stereo partly specified), the Potency entry in test [1] was “inactive”. In addition, the Potency result in test [2] is “inactive and 26.3 µM (active)”.
Turning to `CCCC1=CC2=C(CO1)C(=O)C(C)(OC(=O)c1c(C)cc(OC)cc1O)C(O)C2` (stereo unspecified), the Potency result in test [1] is “inactive”.
The same measure, in the same setting: as for `COC(=O)C1C(CC(C)=O)C=CC(O)C12Oc1cc(C)cc(O)c1C2=O` (stereo unspecified), the entry is “inactive”.
`C=C1C[C@@]23CC[C@@H]4[C@](C)(C(=O)O)CCC[C@@]4(C)C2=CC[C@H]1C3`: the Potency entry in test [1] and in test [2] was “inactive” throughout.
Take `C=CC1(C)C=C2C(=O)CC3C(C)(C)CCCC3(C(=O)O)C2(O)CC1` (stereo unspecified): the Potency result in test [1] and in test [2] was “inactive” in each case.
As to `C/C=C(\C)C(=O)OC[C@H]1O[C@H](O[C@H]2O[C@H](CO)[C@@H](OC(=O)/C(C)=C/C)[C@H](O)[C@H]2O[C@@H]2O[C@H](CO)[C@@H](O)[C@H](O)[C@H]2O)[C@H](O[C@@H]2O[C@H](CO)[C@@H](O)[C@H](O)[C@H]2O)[C@@H](O)[C@@H]1O`, the outcome in test [1] and in test [2] was “inactive [at 9.23 µM]” each time.
Take `C=CC1(C)CC(OC(=O)C(=C)C(O)COC(C)=O)C(C(=C)C(=O)OC)C(O)C1C(=C)CO` (stereo unspecified): in test [1], the Potency result was “inactive”.
With `CC1CCC2(C)C(CC(O)C(O)C23CO3)C1(C)CCC1=CC(=O)OC1O` (stereo unspecified), the Potency result in test [1] was “inactive”.
On to `C=C1CCC2C(C)(C(=O)O)CC(O)CC2(C)C1CC/C(C)=C/C(=O)O` (stereo unspecified), for which the Potency entry in test [1] and in test [2] was “inactive” each time.
As to `Clc1ccc2c(c1)C1=NCCN1c1c(-c3noc(C4CC4)n3)ncn1-2`, the Potency result in test [1] was “inactive”.
`CC(=O)OC1C(O)CC(O[C@@H]2O[C@H](CO)[C@@H](O)[C@H](O)[C@H]2O)C2CCC3C(=O)OC(c4ccoc4)CC3(C)C21` (stereo partly specified): the Potency entry in test [1] and in test [2] was “inactive” throughout.
In the case of `CC(=O)C1CCC2(C)C3=C(CCC12C)C1(C)CCC(=O)C(C)(C)C1CC3` (stereo unspecified), in test [1], the Potency result is “inactive”.
For `C[C@@H]1O[C@@H](O[C@H]2[C@H](OC(=O)C34CCC5(C)C(=CCC6C7(C)CC(O)C(O[C@@H]8O[C@H](C(=O)O)[C@@H](O)[C@H](O)[C@H]8O)C(C)(C(=O)O)C7CCC65C)C3CC(C)(C)CC4O)O[C@H](C)[C@@H](O)[C@@H]2O)[C@H](O)[C@@H](O[C@@H]2OC[C@](O)(CO)[C@H]2O[C@@H]2O[C@H](CO)[C@@H](O)[C@H](O)[C@H]2O)[C@H]1O` (stereo partly specified), the activity change, negative = viability loss in test [1] was -24% [at 9.23 µM] (inactive).
On to `C[C@@H]1O[C@@H](O[C@H]2[C@H](OC(C#N)c3ccc(O)cc3)O[C@H](CO)[C@@H](O)[C@@H]2O)[C@H](O)[C@H](O)[C@H]1O` (stereo partly specified), for which the Potency result in test [1] and in test [2] was “inactive” throughout.
`CC(C)C(C#N)O[C@@H]1O[C@H](CO[C@@H]2OC[C@](O)(CO)[C@H]2O)[C@@H](O)[C@H](O)[C@H]1O` (stereo partly specified): the Potency result in test [1] and in test [2] was “inactive” throughout.
As to `C=C1CCC2C(C)(COC3OC(COC(=O)CC(=O)O)C(O)C(O)C3O)CCCC2(C)C1CCC1=CCOC1=O` (stereo unspecified), the Potency result in test [1] and in test [2] was “inactive” each time.
`CC1(C)CC2C(O)C3=C(CC(C)(O)C2C1)C(=O)OC3O` (stereo unspecified): the Potency result in test [1] and in test [2] was “inactive” throughout.
As to `C[C@@H]1CCN(C(=O)CC#N)C[C@@H]1N(C)c1ncnc2[nH]ccc12`, the Potency entry in test [1] was “inactive”. Besides, in test [2], the Potency was 23500 nM (active).
For the compound `C=CCc1ccc(O[C@@H]2O[C@H](CO[C@@H]3O[C@@H](C)[C@H](O)[C@@H](O)[C@H]3O)[C@@H](O)[C@H](O)[C@H]2O)cc1`, the Potency result in test [1] and in test [2] was “inactive” throughout.
